Screening data as filed in PubChem.
L3MBTL1 block = blocks human L3MBTL1; Q9Y468; AlphaScreen L3MBTL1–H3K9me1 peptide binding; Potency, µM (series often up to 57.1 µM), hits mostly inhibitors; actives 0.66% (n = 230,000); note: nearly all actives have a fitted effect of over 60% in size
Target sequence (Q9Y468 whole entry, looked up): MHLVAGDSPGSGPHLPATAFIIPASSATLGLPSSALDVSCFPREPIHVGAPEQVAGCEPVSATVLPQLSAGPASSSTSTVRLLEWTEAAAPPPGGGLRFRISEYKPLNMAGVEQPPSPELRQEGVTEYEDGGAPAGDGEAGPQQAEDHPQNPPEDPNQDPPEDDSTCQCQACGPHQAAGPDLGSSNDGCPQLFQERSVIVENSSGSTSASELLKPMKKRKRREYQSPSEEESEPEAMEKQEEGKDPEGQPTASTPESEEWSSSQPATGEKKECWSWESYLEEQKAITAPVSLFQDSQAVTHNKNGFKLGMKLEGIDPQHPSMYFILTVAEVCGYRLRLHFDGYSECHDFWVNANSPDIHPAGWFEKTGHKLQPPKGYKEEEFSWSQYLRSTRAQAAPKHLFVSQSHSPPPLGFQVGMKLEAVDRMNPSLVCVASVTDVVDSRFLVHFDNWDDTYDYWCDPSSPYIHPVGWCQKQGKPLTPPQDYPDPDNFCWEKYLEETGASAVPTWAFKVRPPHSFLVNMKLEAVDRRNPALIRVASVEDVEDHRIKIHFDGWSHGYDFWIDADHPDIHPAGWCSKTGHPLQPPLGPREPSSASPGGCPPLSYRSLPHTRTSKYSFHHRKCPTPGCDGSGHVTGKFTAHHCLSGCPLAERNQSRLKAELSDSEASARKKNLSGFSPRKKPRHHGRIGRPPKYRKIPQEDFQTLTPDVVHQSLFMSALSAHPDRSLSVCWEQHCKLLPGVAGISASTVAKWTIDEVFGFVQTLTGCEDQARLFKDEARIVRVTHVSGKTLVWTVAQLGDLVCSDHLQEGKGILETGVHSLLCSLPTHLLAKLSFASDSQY
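L3MBTL1 (50 nM) pre-complexed 30 min with biotinylated H3(1-15)K9me1 peptide (75 nM), then compounds added for 30 min at room temperature; AlphaScreen streptavidin donor/nickel chelate acceptor beads (10 ug/mL final) read after 30 min dark incubation.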
G9a block = blocks human histone lysine methyltransferase G9a. Q96KQ7. G9a H3K9 monomethylation, AlphaScreen, 2 h. Potency, µM (titrated, usually from 102 µM), most hits filed as inhibitors. actives 8.8% (n = 350,000). AID 504332; note: nearly all actives have a fitted effect of over 75% in size
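Methyltransferase reactions run at room temperature for 2 h (20 nM enzyme, 500 nM biotin-H3K9 peptide, 20 uM SAM) after a 15 min compound preincubation; product detected by AlphaScreen beads and anti-H3K9me1 antibody.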
JMJD2A Tudor = JMJD2A Tudor domain (human) inhibition; O75164; AlphaScreen JMJD2A-Tudor / H3K4me3 peptide binding; Potency, µM (highest dose often 114 µM), actives largely listed as inhibitors; actives 4.4% (n = 390,000); note: nearly all actives have a fitted effect of over 50% in size
Sfp inh = inhibitors of Bacillus subtilis Sfp phosphopantetheinyl transferase; Q9F4F7; actives 3.5% (n = 310,000); Biochemical Sfp PPTase activity, qHTS; Potency, µM, usual class: inhibitors;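 note: the enzyme is Sfp with the accession as filed and its product quenches rhodamine fluorescence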
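With Hepes-Na pH 7.6 buffer containing 10 mM MgCl2, Sfp (15 nM) modified BHQ-2-YbbR (12.5 uM) using rhodamine-CoA (5 uM). Two reads 30 minutes apart at 525/598 nm yielded each well's rate.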
BAZ2B block = inhibitors of human BAZ2B bromodomain; Q9UIF8; AlphaScreen BAZ2B-H3K14Ac peptide displacement; Potency, µM (top dose mostly 114 µM), actives largely listed as inhibitors; actives 4.4% (n = 360,000); note: nearly all actives have a fitted effect of over 60% in size
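In this displacement format the biotinylated H3(5-23) peptide acetylated at Lys14 serves as ligand at 50 nM, with BAZ2B at 50 nM in PBS pH 7.4 containing 0.01% Tween-20. Donor and acceptor beads are 10 ug/mL final.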
HP1b binding inh = blocks HP1-beta chromodomain binding to methylated histone tails; AlphaScreen HP1-beta / biotin-H3K9me3 peptide binding; AID 540317; actives 0.56% (n = 390,000); P83916; Potency, µM (titrated, usually from 114 µM), hits mostly inhibitors; note: nearly all actives have a fitted effect of over 70% in size
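HP1-beta protein (50 nM final) preincubated 30 min at room temperature with biotinylated H3(1-18)K9me3 peptide (50 nM) in PBS pH 7.4, 0.01% Tween-20, then compound added for 30 min. AlphaScreen streptavidin donor/nickel chelate acceptor beads (10 ug/mL final), 30 min dark, luminescence read.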
A number is an active result; ! = a repeat was not active; [ ] = another dose, or the depositor's remark. Only some compounds are listed: those with a hit (about 12% of all), similar ones and a draw of the others. Calls come from the whole dose curve; as a rule, active = well fitted curve in the direction sought with a large enough effect; inconclusive = small, poorly fitted or top-dose-only effect, or another doubt; inactive = no such curve, though single readings can be large; an effect the other way counts as inactive or inconclusive.

How did COC(=O)c1ccc2c(c1O)C(=O)c1ccccc1C2=O do in these assays?
G9a block: 13µM; JMJD2A Tudor: inconclusive; Sfp inh: inconclusive; BAZ2B block: inconclusive; HP1b binding inh: inactive

What do the screens show for `COc1ccc(CNC(=O)CN2C(=O)CCCc3ccccc32)cc1`?
G9a block: inactive; JMJD2A Tudor: inactive; BAZ2B block: inactive; HP1b binding inh: inactive

How did Cc1ccc(NC(=O)NC(=O)CN2CCN(c3ccc(O)cc3)CC2)c(C)c1 do in these assays?
G9a block: 7.94µM; JMJD2A Tudor: 44.7µM; Sfp inh: 50.1µM; BAZ2B block: inconclusive; HP1b binding inh: 70.8µM

What do the screens show for `COc1ccc(CCNC(=S)N2CCN(S(=O)(=O)c3ccc(C)cc3)CC2)cc1`?
L3MBTL1 block: inactive; G9a block: 50µM; JMJD2A Tudor: inactive; BAZ2B block: inactive; HP1b binding inh: inactive

How did CCc1ccc(NC(=O)Cn2c(=O)n(CC3CCCO3)c(=O)c3cc(OC)c(OC)cc32)cc1 (stereo not given) do in these assays?
G9a block: inactive; JMJD2A Tudor: inactive; BAZ2B block: inactive; HP1b binding inh: inactive

How did CCCNc1nc(C#N)nc(Nc2ccccc2)n1 do in these assays?
JMJD2A Tudor: inactive

Results for CC(C)[C@H](O)CC[C@@H](C)C1CC[C@H]2C3CC=C4C[C@@H](O)CC[C@]4(C)C3CC[C@]12C (stereo not given in full) ?
G9a block: inactive; Sfp inh: inactive

How did CCOC(=O)/C=C/C(=O)Nc1ccc(S(=O)(=O)Nc2c(C)cc(C)cc2C)cc1 do in these assays?
L3MBTL1 block: inactive; G9a block: inactive; JMJD2A Tudor: inactive; Sfp inh: inactive; BAZ2B block: inactive; HP1b binding inh: inactive

Results for O=C(COCc1cc(-c2cccs2)on1)NCc1ccccc1Cl ?
G9a block: inactive; JMJD2A Tudor: inactive; BAZ2B block: inactive; HP1b binding inh: inactive

What do the screens show for `Oc1c(N=NC(=S)Nc2ccccc2F)c2ccccc2n1Cc1ccccc1`?
G9a block: 18µM; JMJD2A Tudor: inconclusive; Sfp inh: inactive; BAZ2B block: inconclusive; HP1b binding inh: inconclusive

Results for CC(C)=CCC/C(C)=C/COc1c2ccoc2cc2oc(=O)ccc12 ?
JMJD2A Tudor: inactive; HP1b binding inh: inactive

How did CCOC(=O)c1c(-c2ccc(C)cc2)csc1NC(=O)c1nc(SC(C)C)ncc1Cl do in these assays?
G9a block: 12.6µM; JMJD2A Tudor: inactive; BAZ2B block: inactive; HP1b binding inh: inactive

What do the screens show for `Oc1oc(C=Nc2ccc(F)cc2F)c2ccccc12`?
G9a block: 5µM; JMJD2A Tudor: inactive; Sfp inh: inactive; BAZ2B block: inconclusive; HP1b binding inh: inactive

How did Cc1ccc(-n2c([S-])c(C(=O)NC(C)c3ccccc3)[n+]3ccccc23)cc1 (stereo not given) do in these assays?
L3MBTL1 block: inactive; G9a block: 39.8µM; JMJD2A Tudor: inactive; Sfp inh: inactive; BAZ2B block: inactive; HP1b binding inh: inactive

Results for O=C(O)C1C2CCC(CC2)C1C(=O)N1CCN(Cc2ccc(F)cc2)CC1 (stereo not given) ?
L3MBTL1 block: inactive; G9a block: inconclusive; JMJD2A Tudor: inactive; Sfp inh: 35µM; BAZ2B block: inactive; HP1b binding inh: inactive

Results for COc1ccc(Nc2nnc(SCc3cc(=O)n4ccsc4n3)s2)cc1 ?
L3MBTL1 block: inactive; G9a block: 3.98µM; JMJD2A Tudor: 22.4µM; Sfp inh: 56.2µM; BAZ2B block: inactive; HP1b binding inh: inactive

How did C=CCNC(=S)Nc1sc2c(c1C(N)=O)CCCC2 do in these assays?
L3MBTL1 block: inactive; G9a block: 18µM; JMJD2A Tudor: inactive; Sfp inh: 50µM; BAZ2B block: inactive; HP1b binding inh: inconclusive

Results for O=C(CSc1ncnc2ccccc12)c1cccs1 ?
G9a block: 22.4µM; JMJD2A Tudor: inactive; Sfp inh: inactive; BAZ2B block: inactive; HP1b binding inh: inactive

What do the screens show for `CCOc1ccc(C(=O)CN2CCN(S(=O)(=O)c3ccc(Cl)cc3)CC2)cc1`?
L3MBTL1 block: inactive; G9a block: 35µM; JMJD2A Tudor: inactive; Sfp inh: inactive; BAZ2B block: inactive; HP1b binding inh: inactive

How did Nn1c(SCC(=O)Nc2nccs2)nnc1C1CC1 do in these assays?
G9a block: 40µM; JMJD2A Tudor: inactive; Sfp inh: inactive; BAZ2B block: inactive; HP1b binding inh: inactive

What do the screens show for `CCCn1c2ccccc2c2cnn(CC(=O)NCc3ccc(OC)cc3)c(=O)c21`?
G9a block: inactive; JMJD2A Tudor: inactive; BAZ2B block: inactive; HP1b binding inh: inactive

How did COC(=O)N=Nc1c(O)n(Cc2ccccc2)c2ccccc12 do in these assays?
L3MBTL1 block: inactive; G9a block: inactive; JMJD2A Tudor: inactive; Sfp inh: inactive; BAZ2B block: inactive; HP1b binding inh: inactive

What do the screens show for `Clc1ccc(SCCCCn2cncn2)cc1`?
G9a block: inactive[12.7 µM]; JMJD2A Tudor: inactive; Sfp inh: inactive; BAZ2B block: inactive; HP1b binding inh: inactive

Results for CCOC(=O)c1c(NC(=O)c2cc(-c3ccc(Br)cc3)on2)sc(C)c1C ?
G9a block: 2.82µM; JMJD2A Tudor: inactive; BAZ2B block: inactive; HP1b binding inh: inactive

What do the screens show for `COc1ccc(NC(C)C(=O)N/N=C/c2ccccc2OCc2cccc(Br)c2)cc1` (stereo not given)?
L3MBTL1 block: inconclusive; G9a block: 40µM; JMJD2A Tudor: 11µM; Sfp inh: inactive; BAZ2B block: 10µM; HP1b binding inh: inconclusive

Results for O=C(O)CCC(=O)Nc1sc2c(c1C(=O)Nc1cccc3ccccc13)CCCCC2 ?
L3MBTL1 block: inactive; G9a block: 22µM; JMJD2A Tudor: inconclusive; Sfp inh: 50µM; BAZ2B block: inconclusive; HP1b binding inh: inactive

What do the screens show for `N#Cc1c(/N=C/c2ccccc2)oc(-c2ccccc2)c1-c1ccccc1`?
L3MBTL1 block: inactive; G9a block: inconclusive; JMJD2A Tudor: inactive; Sfp inh: inactive; BAZ2B block: inactive; HP1b binding inh: inactive

What do the screens show for `CC1=C(CC(=O)O)c2cc(F)ccc2/C1=C\c1ccc(S(C)=O)cc1` (stereo not given)?
G9a block: 8.4µM!; JMJD2A Tudor: inactive; Sfp inh: 79µM!; BAZ2B block: inactive; HP1b binding inh: inactive

How did COC(=O)CN1C(=O)C(C)(C)c2cc(S(=O)(=O)Nc3ccc(C(C)C)cc3)ccc21 do in these assays?
G9a block: inactive; JMJD2A Tudor: inactive; BAZ2B block: inactive; HP1b binding inh: inactive

How did O=C(CNC(=O)c1ccc(Cl)cc1Cl)NCCCn1ccnc1 do in these assays?
G9a block: inactive; JMJD2A Tudor: inactive; Sfp inh: inactive; BAZ2B block: inactive; HP1b binding inh: inactive
